Source: PubChem
An excerpt weighted towards active compounds, which were near 2.3% of everything screened.
Mcl-1 Bim block: disrupts Bim peptide binding to human Mcl-1 | inhibition, % at 10 µM | Q07820 | Bead-based flow cytometry, Bim peptide-Mcl-1 binding | actives 0.1% (n = 190,000); in the data active = inhibition above about 40%;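 note: 0% = no compound tracer wells and 100% = peptide blocker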
Mcl1-Bid inh: disrupts binding of human Mcl-1 to Bid peptide; AID 1021; TR-FRET Mcl-1/Bid-Dy647 peptide binding, 1536-well; actives 0.97% (n = 220,000); inhibition, % at 21.7 µM; Q07820;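 active = compounds that cut the binding signal by more than half at the single screening dose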;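 note: His-tagged Mcl-1 with europium anti-His antibody binding Bid BH3 peptide; 0% = Mcl-1 plus peptide wells and 100% = peptide-only wells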
MCL1 BIM primary: MCL1-BIM-BH3 interaction inhibition (human) | inhibition, % at 10.9 µM | GST-MCL1 / FITC-Bim-BH3 fluorescence polarization | actives 0.68% (n = 320,000);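 active = inhibition above the mean inhibition of all tested compounds plus 3 SD, set per campaign, cut at about 40% in these data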;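 note: 0% = DMSO wells and 100% = unlabeled Bim-BH3 peptide control; higher means more loss of mP so more displacement of Bim peptide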
BCLXL inh: inhibitors of human Bcl-xL; actives 0.7% (n = 320,000); GST-Bcl-xL / FITC-Bim BH3 peptide fluorescence polarization; inhibition, % at 10.9 µM; Q07817; AID 2129;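 active = inhibition above the mean of all tested compounds plus 3 SD, cutoff set per campaign, cut at about 30% in these data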;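 note: 0% = DMSO wells and 100% = unlabeled Bim-BH3 peptide competitor; inhibitors lower millipolarization by displacing the labeled peptide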
Target sequence (Q07817 whole entry, looked up): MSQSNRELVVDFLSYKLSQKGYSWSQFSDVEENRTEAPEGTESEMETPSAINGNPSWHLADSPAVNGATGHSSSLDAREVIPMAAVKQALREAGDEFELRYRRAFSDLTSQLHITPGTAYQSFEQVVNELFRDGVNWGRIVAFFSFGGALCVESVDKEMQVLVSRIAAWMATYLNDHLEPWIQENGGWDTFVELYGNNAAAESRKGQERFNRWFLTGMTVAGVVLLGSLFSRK
Mcl1 Noxa PPI: Mcl-1/Noxa interaction inhibition; inhibition, % at 21.7 µM; Q07820; AID 1022; actives 1.5% (n = 220,000); TR-FRET Mcl-1/Noxa peptide binding, 2 h;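 active = compounds that cut the protein-peptide binding signal by more than 50% relative to plate controls in a single-dose test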;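 note: His-tagged Mcl-1 with rhodamine Noxa BH3 peptide and terbium anti-His antibody; 0% = Mcl-1 plus Noxa peptide wells and 100% = peptide-only wells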
GLD-1 RNA inh: GLD-1-TGE RNA interaction inhibition (C. elegans) | Q17339 | purified GLD-1 + fluorescein TGE RNA, fluorescence polarization | inhibition, % at 5.96 µM | actives 0.44% (n = 320,000);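 active = percent inhibition above a per-plate cutoff, the plate mean of test compounds plus 3 SD, cut at about 30% in these data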;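 note: 0% = DMSO wells with GLD-1 and probe and 100% = wells lacking GLD-1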
Target sequence (Q17339 whole entry, looked up): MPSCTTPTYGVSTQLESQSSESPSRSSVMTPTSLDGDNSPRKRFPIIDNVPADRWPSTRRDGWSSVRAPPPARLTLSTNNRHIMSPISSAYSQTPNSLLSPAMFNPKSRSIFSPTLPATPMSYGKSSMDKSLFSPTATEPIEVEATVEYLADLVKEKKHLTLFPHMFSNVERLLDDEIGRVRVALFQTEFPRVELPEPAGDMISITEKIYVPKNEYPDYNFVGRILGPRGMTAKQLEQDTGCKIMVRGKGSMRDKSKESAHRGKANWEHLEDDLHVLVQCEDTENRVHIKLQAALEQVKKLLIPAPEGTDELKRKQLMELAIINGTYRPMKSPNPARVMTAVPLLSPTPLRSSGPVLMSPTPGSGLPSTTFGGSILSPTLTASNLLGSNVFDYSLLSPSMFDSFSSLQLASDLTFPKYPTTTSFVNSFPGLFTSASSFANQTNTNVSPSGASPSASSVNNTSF
* hit, by the source's call.

`O=C(Cc1ccc(Br)cc1)NNC(=O)c1cccs1` gave GLD-1 RNA inh -6.5.
Screening CCc1noc(C)c1C(=O)N(C)CC(=O)Nc1ccc(Br)cc1C returned MCL1 BIM primary -12.0, BCLXL inh -2.7 and GLD-1 RNA inh 0.5.
CCc1ccccc1NC(=O)N[C@H](C(=O)O)C(C)CC (stereo not given in full) was read as Mcl-1 Bim block -5.0, Mcl1-Bid inh -15.3, MCL1 BIM primary 5.2, BCLXL inh 3.7, Mcl1 Noxa PPI -2.9 and GLD-1 RNA inh 2.7.
Screening CCOC(=O)CSc1n[nH]c(-c2cccnc2)n1 returned Mcl-1 Bim block 0.0, Mcl1-Bid inh -6.0, MCL1 BIM primary -2.7, BCLXL inh -0.5, Mcl1 Noxa PPI 52.6* and GLD-1 RNA inh -1.4.
`Cc1cc(C)c(NC(=O)COC(=O)COc2ccc3c(C)cc(=O)oc3c2)c(Cl)c1` gave MCL1 BIM primary -5.8, BCLXL inh 2.1 and GLD-1 RNA inh -1.8.
O=C(OCC#CCSc1nc2ccccc2s1)c1ccco1 was read as Mcl-1 Bim block 0.0, Mcl1-Bid inh -22.0, MCL1 BIM primary 7.8, BCLXL inh 0.7, Mcl1 Noxa PPI 66.5* and GLD-1 RNA inh 11.2.
CC1CC(C)CN(C(=S)Nc2ccc3nc4n(c(=O)c3c2)CCCCC4)C1 (stereo not given) was read as Mcl-1 Bim block -1.0, Mcl1-Bid inh -65.0, MCL1 BIM primary 5.7, BCLXL inh 9.7, Mcl1 Noxa PPI 4.4 and GLD-1 RNA inh 11.7.
For O=C(O)c1cc([N+](=O)[O-])ccc1NCc1ccccc1Cl the results were Mcl-1 Bim block -1.0, Mcl1-Bid inh 13.0, MCL1 BIM primary 4.6, BCLXL inh 10.2, Mcl1 Noxa PPI 0.0 and GLD-1 RNA inh 5.2.
Screening Cc1ccc(SC(C)C(=O)Nc2ccccc2-c2ccccc2)cc1 (stereo not given) returned Mcl-1 Bim block -1.0, Mcl1-Bid inh 3.2, MCL1 BIM primary 0.4, BCLXL inh 3.0, Mcl1 Noxa PPI 10.1 and GLD-1 RNA inh -2.5.
`NC(N)=NS(=O)(=O)c1ccc(NC(=S)NC(=O)c2sc3ccccc3c2Cl)cc1` gave Mcl-1 Bim block -1.0, Mcl1-Bid inh 81.9*, MCL1 BIM primary 5.5, BCLXL inh 3.6, Mcl1 Noxa PPI -147.7 and GLD-1 RNA inh 1.1.
For CCNS(=O)(=O)c1ccc(CCC(=O)NCc2ccccn2)cc1 the results were MCL1 BIM primary -3.3, BCLXL inh 3.4 and GLD-1 RNA inh 0.8.
`CCOC(=O)c1c(CSc2ccsc2)n(C)c2cc(Br)c(O)c(CN(C)C)c12` gave Mcl1-Bid inh -124.4, MCL1 BIM primary 13.2, BCLXL inh 12.4, Mcl1 Noxa PPI 60.3* and GLD-1 RNA inh 15.3.
For O=C(CSc1nnnn1-c1ccc(F)cc1)c1ccc(O)c(O)c1 the results were Mcl-1 Bim block -1.0, Mcl1-Bid inh -14.9, MCL1 BIM primary 3.2, BCLXL inh 0.0, Mcl1 Noxa PPI 56.9* and GLD-1 RNA inh 4.1.
Screening Cc1cc(O)ccc1N/C=C(\C#N)c1nc2ccccc2o1 returned Mcl-1 Bim block -2.0, Mcl1-Bid inh 92.7*, MCL1 BIM primary -5.4, BCLXL inh 4.0, Mcl1 Noxa PPI 27.7 and GLD-1 RNA inh 3.1.
`CC(NC(=O)c1ccco1)C(=O)NC(C)c1cc(F)c(Cl)cc1Cl` (stereo not given) gave MCL1 BIM primary 7.2, BCLXL inh 7.5 and GLD-1 RNA inh -1.7.
Screening O=C(O)CCC(=O)Nc1ccc(Br)cc1C(=O)c1ccc(Cl)cc1 returned Mcl1-Bid inh -5.1, MCL1 BIM primary 2.7, BCLXL inh -0.7, Mcl1 Noxa PPI -5.8 and GLD-1 RNA inh -1.9.
For C#CCOCCOCCOCCNc1nc(N2CCN(C(=O)[C@H](CCCCN)n3cc([C@@H](N)CC(C)C)nn3)CC2)nc(N2CCN(C(=O)[C@H](Cc3cc4ccccc4[nH]3)n3cc([C@@H](N)Cc4ccc(O)cc4)nn3)CC2)n1 the results were Mcl-1 Bim block 1.0, Mcl1-Bid inh 59.9*, MCL1 BIM primary -2.0, BCLXL inh -0.4, Mcl1 Noxa PPI 36.5 and GLD-1 RNA inh 6.7.
For CCCc1cc(=O)[nH]c(-n2[nH]c3c(c2=O)CCCC3)n1 the results were Mcl-1 Bim block -2.0, Mcl1-Bid inh -105.3, MCL1 BIM primary 39.6, BCLXL inh 46.5*, Mcl1 Noxa PPI -8.5 and GLD-1 RNA inh 29.5.
Screening CC(C)Nc1nnc(SCC(=O)Nc2ccc3c(c2)C(=O)c2ccccc2C3=O)s1 returned Mcl-1 Bim block 3.0, Mcl1-Bid inh -16.9, MCL1 BIM primary 13.9, BCLXL inh 24.4, Mcl1 Noxa PPI 78.0* and GLD-1 RNA inh 10.4.
CCc1ccccc1NC(=O)CSc1ccsc1[N+](=O)[O-] was read as Mcl-1 Bim block -3.0, Mcl1-Bid inh -56.5, MCL1 BIM primary 34.1, BCLXL inh 6.6, Mcl1 Noxa PPI 54.5* and GLD-1 RNA inh 3.7.
`Cc1ccc(NC(=O)CN2C(=O)S/C(=C\c3ccc(-c4cccc(C(=O)O)c4C)o3)C2=O)cc1C` gave Mcl-1 Bim block 4.0, Mcl1-Bid inh -75.8 and Mcl1 Noxa PPI 78.8*.
For COc1ccc2nc3ccccc3nc2c1 the results were Mcl-1 Bim block 6.0, Mcl1-Bid inh -11.2, MCL1 BIM primary 36.3, BCLXL inh 35.3*, Mcl1 Noxa PPI 8.4 and GLD-1 RNA inh 27.1.
Screening CCN(Cc1nc2ccccc2c(=O)[nH]1)Cc1nc2ccsc2c(=O)[nH]1 returned Mcl-1 Bim block 0.0, Mcl1-Bid inh -75.5, MCL1 BIM primary 1.4, BCLXL inh 3.2, Mcl1 Noxa PPI -65.7 and GLD-1 RNA inh -6.0.
Screening Cc1ccc(CNC(=O)c2cccc3c2C(=O)c2ccc(N4CCCCC4)cc2S3(=O)=O)cc1 returned MCL1 BIM primary -87.2, BCLXL inh -26.6 and GLD-1 RNA inh 70.7*.
CCN(c1ccc(NC(=O)COC(=O)c2ccc(C)c(S(=O)(=O)N3CCOCC3)c2)cc1)C(C)C was read as Mcl-1 Bim block -6.0, Mcl1-Bid inh 24.1, MCL1 BIM primary 3.8, BCLXL inh 5.0, Mcl1 Noxa PPI 74.5* and GLD-1 RNA inh 3.1.
For O=C(COc1ccc(S(=O)(=O)N2CCOCC2)cc1Cl)N1CCCC1 the results were MCL1 BIM primary -4.7, BCLXL inh -0.1 and GLD-1 RNA inh 6.0.
For COc1ccc(C(=O)CSc2nnc(-c3ccco3)c(-c3ccco3)n2)cc1 the results were Mcl-1 Bim block 1.0, Mcl1-Bid inh 53.6* and Mcl1 Noxa PPI 90.2*.
`Cc1cccc(N2C(=O)CC(c3ccc(F)cc3)C3=C2COC3=O)c1` (stereo not given) gave Mcl-1 Bim block -2.0, Mcl1-Bid inh -28.6, MCL1 BIM primary 1.6, BCLXL inh 3.5, Mcl1 Noxa PPI -13.2 and GLD-1 RNA inh -2.6.
For CC1CC(C)CN(S(=O)(=O)c2cccc3cccnc23)C1 (stereo not given) the results were Mcl-1 Bim block 0.0, Mcl1-Bid inh -22.9, MCL1 BIM primary 4.3, BCLXL inh 1.7, Mcl1 Noxa PPI 5.0 and GLD-1 RNA inh -4.8.
